From PubChem BioAssay
DT40 TDP1 no CPT: qHTS for Inhibitors of human tyrosyl-DNA phosphodiesterase 1 (TDP1): qHTS in cells in absence of CPT. DT40 Tdp1-/- hTDP1 cells, no CPT, ATP luminescence, 48 h. Potency, µM (series often up to 46.2 µM), actives largely listed as inhibitors. hit rate 15% among 420,000. AID 686978, 2013; note: nearly all actives have a fitted effect of over 55% in size
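Camptothecin absent (DMSO only). Human TDP1-complemented DT40 knockout cells, 400 cells/well, 37 °C for minimum 48 hr; ATP measured via CellTiter-Glo, 30 min dark incubation, luminescence.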
TGFb inhibitor: blocks TGF-b signaling. HepG2 CAGA-GFP TGF-b/SMAD3 reporter, GFP fluorescence, 18 h; TGF-beta stimulated, 500 pg/mL final. Potency, µM (doses to about 46.1 µM), usual class: inhibitors. hit rate 1.2% among 410,000. AID 588855; note: nearly all actives have a fitted effect of over 65% in size
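First, reporter cells (HEPG2 CAGA-GFP) rested 2 h at 37 degrees C. Next, compounds were pinned in and TGF-beta added to 500 pg/mL final. After 18 h, GFP was imaged per cell and summed per well.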
DT40 TDP1 CPT: DT40-hTDP1 cell growth loss with CPT; AID 686979; Potency, µM (top dose mostly 46.2 µM), usual class: inhibitors; chicken DT40 Tdp1-/-;hTDP1 cells + 20 nM CPT, ATP luminescence, 48 h; hit rate 12% among 420,000; note: nearly all actives have a fitted effect of over 55% in size
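Chicken DT40 Tdp1-/- cells complemented with human TDP1, 400 cells/well, exposed to compounds plus 20 nM camptothecin for at least 48 h at 37 C; viability read as ATP content by CellTiter-Glo luminescence.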
IL-1B inflam inh: inhibitors of inflammasome signaling (IL-1 beta secretion). hit rate 4.7% among 360,000. AID 743279. THP-1 LPS/ATP IL-1B secretion, AlphaLISA, 16 h; active compounds read low. activity change, % at 57.5 µM; in the data active = activity change below about -50%; inconclusive = mostly about -30% to -49%
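THP-1 cells pretreated 1 hr with compounds (up to 57.5 uM final), then stimulated with LPS (250 ng/mL final) plus ATP (1.25 mM final); secreted IL-1B measured by AlphaLISA after 16 hr, decreased signal indicating inhibition.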
HepG2 viability: counter-screen for TGF-b inhibitors: cytotoxicity in HepG2 cells; hit rate 0.76% among 410,000; HepG2 CAGA-GFP viability, ATP luminescence, 18 h; Potency, µM (series often up to 46.1 µM), actives largely listed as cytotoxic
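HepG2 CAGA-GFP cells (1000/well, DMEM with 1% FBS) received compound, then TGF-beta at 500 pg/mL final, and were incubated 18 hours at 37 degrees C. Viability was read by CellTiter-Glo luminescence. Media-only wells were set as complete cell-killing and DMSO as no toxicity.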
TDP1 inh: TDP1 (human) enzyme inhibition. Q9NUW8. recombinant TDP1, AlphaScreen DNA substrate cleavage. Potency, µM (doses to about 130 µM), usual class: inhibitors. hit rate 0.28% among 350,000. AID 485290; note: nearly all actives have a fitted effect of over 40% in size
Target sequence (Q9NUW8 whole entry, looked up): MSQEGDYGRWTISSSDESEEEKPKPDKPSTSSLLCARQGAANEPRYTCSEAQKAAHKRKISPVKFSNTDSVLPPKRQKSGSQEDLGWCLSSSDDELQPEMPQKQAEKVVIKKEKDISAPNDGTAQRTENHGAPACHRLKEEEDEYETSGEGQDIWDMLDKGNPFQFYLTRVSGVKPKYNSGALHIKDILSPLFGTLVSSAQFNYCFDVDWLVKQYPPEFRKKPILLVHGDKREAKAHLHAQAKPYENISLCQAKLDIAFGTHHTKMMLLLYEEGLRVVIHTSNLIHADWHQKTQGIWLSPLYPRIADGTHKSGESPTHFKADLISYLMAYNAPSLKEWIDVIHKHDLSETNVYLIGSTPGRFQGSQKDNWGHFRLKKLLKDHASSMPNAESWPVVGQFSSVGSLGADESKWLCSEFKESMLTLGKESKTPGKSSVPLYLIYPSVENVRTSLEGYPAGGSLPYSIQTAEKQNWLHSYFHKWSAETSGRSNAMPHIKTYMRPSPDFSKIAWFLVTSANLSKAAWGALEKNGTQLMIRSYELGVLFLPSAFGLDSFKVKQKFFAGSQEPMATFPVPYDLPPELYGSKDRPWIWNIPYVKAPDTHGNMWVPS
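Compounds were preincubated with Tdp1 (1 nM final) for 15 min at room temperature before substrate (15 nM final) started a 5 min reaction; beads (10 ug/ml final) were then added for 10 min before AlphaScreen detection.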
Numbers stand for hits; 0 = inactive; ? = inconclusive; - = no result given; [ ] = remark or other dose. Shown are actives, neighbours in structure and some others; about 18% of the full set was active somewhere. Unless noted, calls come from the whole dose curve; as a rule, active = well fitted curve in the direction sought with a large enough effect; inconclusive = small, poorly fitted or top-dose-only effect, or another doubt; inactive = no such curve, though single readings can be large; an effect the other way counts as inactive or inconclusive.

SMILES	DT40 TDP1 no CPT	TGFb inhibitor	DT40 TDP1 CPT	IL-1B inflam inh	HepG2 viability	TDP1 inh
CCN(CC)S(=O)(=O)c1cccc(-c2nnc(SCCOc3ccccc3)o2)c1	20.6µM	0	16.4µM	0	0	0
O=C(CN1C(=O)COc2ccc(S(=O)(=O)NC3CCCC3)cc21)NCc1ccc(Cl)cc1	?	?	0	-	0	0
CC1=C(C(=O)O)N2C(=O)C(NC(=O)C(N)c3ccccc3)C2SC1 (stereo unspecified)	0	-	0	-	-	0
O=C(Nc1ccc2c(c1)OCCO2)C1c2ccccc2OCC(=O)N1CC(F)(F)F (stereo unspecified)	0	-	0	0	-	-
NCCCCNS(=O)(=O)c1cccc2c(Cl)cccc12	-	-	-	-	-	0
O=c1ccc(-c2ccc(S(=O)(=O)Nc3cccc(Br)c3)o2)n[nH]1	0	0	0	0	0	0
CCC(CC)C(=O)Nc1cc(OC)c(OC)cc1C(=O)O	18.4µM	0	16.4µM	0	0	0
Cc1ccc(O)c(C(=O)c2cc(C#N)c(=O)n(C(C)c3ccccc3)c2)c1 (stereo unspecified)	15µM	0	?	0	0	0
COc1cccc(C(=O)NC2CC3CCCC(C2)N3Cc2ccc(C)cc2)c1 (stereo unspecified)	?	0	0	0	0	0
CCCCCCCCN1C(=O)[C@H](CC(=O)NCc2cccc(C(F)(F)F)c2)C[C@@]2(C(=O)OC)CCCCC=C12	?	-	20.6µM	-54.9	-	-
CC(C)N=C(NS(=O)(=O)c1ccccc1)C(Cl)(Cl)Cl	2.9µM	?	2.9µM	-96	0	0
c1ccc(OCCN2CCN(C(c3ccccc3)c3ccccc3)CC2)cc1	15µM	?	?	0	0	-
O=C(Cn1nnc(-c2ccccc2)n1)N/N=C/c1cc([N+](=O)[O-])ccc1O	4.1µM	0	5.8µM	0	0	0
COc1ccc(CC(=O)Nc2ccccc2Oc2ccccc2)cc1	-	-	-	-	-	0
O=C(CSc1ccc2nc(-c3ccccc3)cn2n1)Nc1ccccc1C(F)(F)F	?	0	0	-	0	0
CC1(C(=O)NCc2ccccc2)CCC(=O)N1CCc1c[nH]c2ccccc12 (stereo unspecified)	0	0	0	0	0	-
NC(=O)c1nc[nH]c1C(=O)Nc1cccc(C(F)(F)F)c1	?	0	0	0	0	0
COc1ccc(N2CCN(C(=O)c3ccc(Cn4nc(C)c([N+](=O)[O-])c4C)o3)CC2)cc1	13µM	0	?	0	0	0
CCN(Cc1ccccc1)S(=O)(=O)c1cc(C(=O)NC2CCCCCC2)ccc1OC	?	0	23.1µM	0	0	0
S=C(NCCCc1ccccc1)Nc1ccccc1	?	0	23µM	0	0	0
Cc1cc(C)c2c(=O)n(CC(=O)Nc3cccc(F)c3)sc2n1	2.3µM	?	2.3µM	0	0	-
CCCCn1c(=O)c2[nH]c(C34CC5CC(CC3C5)C4)nc2n(CCCO)c1=O	-	-	-	-	-	0
CC1CCN(c2ccc(/C=C(\C#N)c3nn(-c4ccccc4)c(N)c3C#N)cc2[N+](=O)[O-])CC1	8.2µM	?	18.4µM	0	0	0
COc1ccccc1-c1cn(-c2ccccc2)c(=S)[nH]1	21µM	0	?	0	0	-
O=C(NC1CC(=O)N(c2cccc(F)c2)C1)C(=O)c1c[nH]c2ccccc12 (stereo unspecified)	0	0	0	0	0	-
COc1cccc(NC(=O)Cn2nnc(-c3ccccc3N)n2)c1	0	0	0	0	0	0
COCOc1ccccc1C(=O)/C=C/c1ccccc1	-	-	-	-	-	0
